17 compounds from PubChem BioAssay (NCATS) can be followed below.

Test [1] is described as follows: qHTS assay for small molecule disruptors of the mitochondrial membrane potential - 1 hr assay (AID 651754; calls by dose curve; further: nearly all actives have a fitted effect of over 35% in size; further: potency means the concentration at half of the fitted maximal effect). The essentials:
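Read-out: dye fluorescence at 490 nm ex/535 nm em (monomers) and 540 nm ex/590 nm em (aggregates) in HepG2 cells. Compound exposure 1 hr at 37C, followed by 30 min dye loading.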

Test [2] concerns the target Tumor necrosis factor (Homo sapiens) (UniProt P01375). Kind of test: qHTS assay to identify small molecules that stimulate Tumor Necrosis Factor-alpha (TNF-alpha) secretion (AID 651757; active means well fitted curve in the direction sought with a large enough effect in the signal ratio; the % refers to the signal ratio; further: 0% is about no effect). The essentials:
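THP-1 cells, 3000/well; compound 17 hrs, 37 C; add cryptate/XL665 anti-TNF-alpha antibody pair; 3 hr RT; TR-FRET (HTRF) read of secreted TNF-alpha. Quantitative HTS format.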
(In general: In qHTS, concentration-response curves come from the screen itself.)

Test [3] in a line: qHTS assay to identify small molecules that stimulate interleukin-8 (IL-8) secretion (AID 651758; active means well fitted activation curve with a large enough effect in the signal ratio; the % refers to the signal ratio; further: 0% is about no effect). The gist of the method:
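Compounds are added to THP-1 cells (2000 per well) and left 16 hrs at 37 C. A labeled anti-IL-8 antibody pair is then added, and IL-8 secretion is measured by time-resolved FRET after 1-3 hrs at room temperature.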

Test [4] is described as follows: qHTS assay for environmental chemicals that activate the Aryl hydrocarbon Receptor (AhR) signaling pathway (AID 651777). Further: % of control where 0% means no effect; nearly all actives have a fitted effect of over 15% in size. To be noted: 1A2-DRE human hepatoma cells, luciferase, 24 h; activation: active compounds read high. The essentials: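 Stable CYP1A2 promoter/DRE-luciferase human hepatoma line treated 24 hr; One-Glo luminescence, 30 min RT.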
For test [5], the target named is Peroxisome proliferator-activated receptor alpha (Homo sapiens) (UniProt Q07869). As to the kind of experiment: qHTS assay for small molecule agonists of the peroxisome proliferator-activated receptor alpha (PPARalpha) signaling pathway (AID 651778). Further: % of control where 0% means no effect. To be noted: PathHunter PPARalpha complementation, chemiluminescence, 6 h; active compounds read high. The essentials: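 Enzyme-fragment complementation assay in which ligand-bound PPARalpha translocates and forms an active enzyme that generates chemiluminescence. Cells were plated overnight, exposed to compound for 6 hr at 37 C, and then given detection reagent for 60 min at room temperature.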
Sequence of Peroxisome proliferator-activated receptor alpha (Homo sapiens) (Q07869 whole entry, looked up, the tested form may be a part): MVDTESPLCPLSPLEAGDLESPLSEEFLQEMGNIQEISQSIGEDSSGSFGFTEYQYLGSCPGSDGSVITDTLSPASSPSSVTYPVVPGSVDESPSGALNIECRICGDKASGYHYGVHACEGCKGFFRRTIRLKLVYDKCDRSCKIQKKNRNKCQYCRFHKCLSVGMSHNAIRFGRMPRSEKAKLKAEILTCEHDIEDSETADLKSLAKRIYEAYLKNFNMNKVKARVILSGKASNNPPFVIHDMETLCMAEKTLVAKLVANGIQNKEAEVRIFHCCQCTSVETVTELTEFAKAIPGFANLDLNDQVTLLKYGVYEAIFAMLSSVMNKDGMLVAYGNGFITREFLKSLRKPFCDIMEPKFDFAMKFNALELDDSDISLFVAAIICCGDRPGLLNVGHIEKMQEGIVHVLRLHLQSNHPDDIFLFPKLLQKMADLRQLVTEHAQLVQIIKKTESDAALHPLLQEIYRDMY

The target of test [6] is Nuclear receptor ROR-gamma (Homo sapiens) (UniProt P51449). Kind of test: qHTS assay for small molecule antagonists of the retinoid-related orphan receptor gamma (ROR-gamma) signaling pathway (AID 651802).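 Further: CHO cells with doxycycline-induced ROR-gamma expression; luciferase reporter luminescence driven by ROR response element; series mostly up to about 92 µM; on the % scale 0 is the no-effect control and ±100 the full control effect; nearly all actives have a fitted effect of over 60% in size.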 The gist of the method: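 Luciferase read-out: ONE-Glo luminescence after 30 min at room temperature, following 16hr doxycycline induction at 37C, 5% CO2 of CHO cells with TET-inducible ROR and RORE-LUC reporter; decreased luminescence = reduced reporter activity.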
Sequence of Nuclear receptor ROR-gamma (Homo sapiens) (P51449 whole entry, looked up): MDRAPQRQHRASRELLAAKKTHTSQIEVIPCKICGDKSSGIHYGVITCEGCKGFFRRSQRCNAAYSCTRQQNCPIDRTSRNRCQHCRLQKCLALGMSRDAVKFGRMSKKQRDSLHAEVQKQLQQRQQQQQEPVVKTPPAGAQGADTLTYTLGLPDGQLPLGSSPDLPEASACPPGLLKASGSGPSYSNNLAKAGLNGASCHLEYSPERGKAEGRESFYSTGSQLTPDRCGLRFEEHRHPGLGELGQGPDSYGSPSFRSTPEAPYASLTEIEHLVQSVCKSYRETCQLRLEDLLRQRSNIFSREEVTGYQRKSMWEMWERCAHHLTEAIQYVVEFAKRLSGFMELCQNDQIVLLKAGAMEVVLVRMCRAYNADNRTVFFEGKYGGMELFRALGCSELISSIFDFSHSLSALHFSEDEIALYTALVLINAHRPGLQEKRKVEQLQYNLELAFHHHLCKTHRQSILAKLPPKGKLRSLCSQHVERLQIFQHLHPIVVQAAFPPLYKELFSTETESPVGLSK

Test [7] is described as follows: qHTS assay for small molecule agonists of the antioxidant response element (ARE) signaling pathway measured by Nrf2-dependant transcriptional activity (AID 720636; active means well fitted curve in the direction sought with a large enough effect in the repeat runs; an effect the other way counts as inactive or inconclusive;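 further: HepG2 cells with an ARE-driven luciferase reporter; % of control where 0% means no effect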). The essentials:
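Reporter gene assay, HepG2 ARE-luc: 16 hr compound, 37 C, 5% CO2; read-out luciferase luminescence.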

Test [8] in a line: qHTS assay for small molecule antagonists of the retinoid-related orphan receptor gamma (ROR-gamma) signaling pathway - cell viability counter screen (AID 720652; active means well fitted curve in the direction sought with a large enough effect in the repeat runs; an effect the other way counts as inactive or inconclusive;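 further: CHO reporter cells with doxycycline-induced ROR-gamma expression; series mostly up to about 92 µM; compound exposure lasted 16 hr before ATP read; on the % scale 0 is the no-effect control and ±100 the full control effect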). The gist of the method:
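CHO RORE-LUC/TET-ROR line, 1,000 cells/well, 37 C 5% CO2 5 hr; cpd or DMSO + doxycycline induction, 16 hr. CellTiter-Glo, 30 min RT, luminescence = ATP content.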

Test [9] can be described thus: qHTS assay for small molecule agonists of the antioxidant response element (ARE) signaling pathway measured by Nrf2-dependant transcriptional activity - cell viability counter screen (AID 720653; active means well fitted curve in the direction sought with a large enough effect in the repeat runs; an effect the other way counts as inactive or inconclusive; further: on the % scale 0 is the no-effect control and ±100 the full control effect). Conditions: ARE-bla HepG2 viability, CellTiter-Glo ATP luminescence, 16 h; active compounds read low. The essentials:
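ARE-bla HepG2 cells treated with compounds for 16 h at 37C; this counter screen measures viability as intracellular ATP by CellTiter-Glo luminescence after 30 min at room temperature.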

Test [10] can be described thus: qHTS assay for cell viability of HEK293 cells (AID 743288). Further: on the % scale 0 is the no-effect control and ±100 the full control effect; nearly all actives have a fitted effect of over 50% in size. To be noted: ATP luminescence (CellTiter-Glo), 18 h, active compounds read low. The essentials:
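Readout is luciferase-coupled ATP content (CellTiter-Glo luminescence, 30 min room temperature) as a measure of metabolically competent cells. Parental HEK293 cells were plated 5 h or more before compound addition, then treated 18 h at 37 C.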

The nature of test [11]: qHTS assay for cell viability of the p53RE-bla HCT-116 cell line (AID 743292). Further: on the % scale 0 is the no-effect control and ±100 the full control effect; nearly all actives have a fitted effect of over 55% in size. The essentials: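 Readout: CellTiter-Glo luminescence after 30 min RT. Treatment: compounds in DMSO, 16 h, 37 C. Cells: CellSensor p53RE-bla HCT-116, 4,000/well, preincubated 5 h.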
The target in test [12] is Nuclear receptor subfamily 1 group I member 2 (Rattus norvegicus) (UniProt Q9R1A7). Kind of test: qHTS assay for small molecule activators of the rat pregnane X receptor (rPXR) signaling pathway (AID 651751; call rule not given here; further: 0% is about no effect). Conditions: rPXR reporter cells, luciferase (One-Glo), 24 h.
Sequence of Nuclear receptor subfamily 1 group I member 2 (Rattus norvegicus) (Q9R1A7 whole entry, looked up): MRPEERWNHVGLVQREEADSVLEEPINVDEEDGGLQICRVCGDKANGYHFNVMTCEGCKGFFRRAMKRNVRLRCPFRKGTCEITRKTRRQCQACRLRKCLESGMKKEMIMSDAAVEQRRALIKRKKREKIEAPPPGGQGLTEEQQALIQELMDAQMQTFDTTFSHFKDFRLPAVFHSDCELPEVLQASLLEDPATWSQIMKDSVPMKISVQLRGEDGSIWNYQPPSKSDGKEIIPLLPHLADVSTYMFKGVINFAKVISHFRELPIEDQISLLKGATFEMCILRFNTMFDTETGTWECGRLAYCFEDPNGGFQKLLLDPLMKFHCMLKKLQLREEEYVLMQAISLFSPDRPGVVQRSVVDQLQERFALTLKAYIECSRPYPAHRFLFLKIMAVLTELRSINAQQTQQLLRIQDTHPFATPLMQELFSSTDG
Test [13] in a line: qHTS assay for small molecule activators of the human pregnane X receptor (PXR) signaling pathway (AID 720659; call rule not given here; further: 0% is about no effect).
The nature of test [14]: qHTS assay for small molecule disruptors of the mitochondrial membrane potential - 5 hr assay (AID 651755; calls by dose curve; further: nearly all actives have a fitted effect of over 40% in size; further: potency means the concentration at half of the fitted maximal effect). The essentials: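 Read-out: ratiometric Mito-MPS fluorescence, green monomer (ex 490/em 535) vs red mitochondrial aggregate (ex 540/em 590). HepG2 cells treated 5 hr at 37C before 30 min dye loading.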

Each structure is given as a SMILES string. Values joined by “and” are separate entries in the source; they are usually repeats but may differ in a detail not shown here. Equal values may be shown once. Values without a mark were called inactive. Results filed as inconclusive are left out. Active and inactive are the calls of the source. Unless noted, the call rests on the fitted dose curve; in most records, active means well fitted curve in the direction sought with a large enough effect; inconclusive means small, poorly fitted or top-dose-only effect, or another doubt; inactive means no such curve, though single readings can be large; an effect the other way counts as inactive or inconclusive.

Sequence of Tumor necrosis factor (Homo sapiens) (P01375 whole entry, looked up): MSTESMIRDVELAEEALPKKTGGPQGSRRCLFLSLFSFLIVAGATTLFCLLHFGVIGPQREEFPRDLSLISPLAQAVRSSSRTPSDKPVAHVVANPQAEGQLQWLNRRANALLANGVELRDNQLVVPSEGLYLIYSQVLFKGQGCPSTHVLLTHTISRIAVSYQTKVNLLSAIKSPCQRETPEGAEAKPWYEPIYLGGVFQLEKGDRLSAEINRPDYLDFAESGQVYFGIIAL

On to `CC(C)N=C=NC(C)C`, for which the Potency entry in test [1], in [2], in [3], in [6], in [8] and in [11] was “inactive” each time. Further, in [4], the activation is -2.05%. Also, the max response in [5] was -2.65%; in [9], -1%; in test [10], 3.11%; in [12], 1.41%. Also, the call in [7] and in [13] was inactive.

In the case of `C1CCC2OC2C1` (stereo not drawn), the Potency result in test [1], in test [14], in test [2], in test [6], in [8] and in [11] was “inactive” throughout. The max response in test [5] was -2.34%; in test [9], -3.72%; in test [10], -1.95%; in [12] it was -4.14%. Moreover, the compound was classed as inactive in test [7] and in test [13].

As to `CC(=O)c1ccc([N+](=O)[O-])cc1`, the Potency entry in test [1], in test [14], in test [2], in [8] and in [11] was “inactive” in each case. Further, in test [4], the activation was 0.202%. The call in test [7] and in test [13] was inactive. The figures for the max response in [9], in test [10] and in test [12] were 19%, 5.77% and -4.15%, respectively.

With `CCCCC=O`, the Potency entry in test [1], in test [14], in test [2], in test [6], in [8] and in [11] was “inactive” throughout. For the same compound, the max response is -1.36% in [5], -1.82% in test [9], -6.95% in test [10] and -1.64% in [12]. Further, the compound was classed as inactive in [7] and in [13].

As for `Cc1ccc(C#N)cc1`, the Potency result in test [1], in [14], in test [2], in test [6], in [8] and in test [11] was “inactive” throughout. The activation in test [4] is 2.83%. The result in test [7] and in test [13] was inactive. In addition, the max response in [9] is 4.38%; in test [10] it was -2.64%; in test [12], 3.52%.

For `C=C(C)C(=O)OCCCCCCCCCC`, the Potency entry in [1], in [2], in [3], in [6], in test [8] and in test [11] was “inactive” throughout. Moreover, the activation in [4] is -0.81%. Further, the max response in [5] is -0.186%; in [9], -0.733%; in [10] it was -5.31%; in [12], 3.26%. The compound was classed as inactive in [7] and in test [13].

As for `CC(C)(O)C(=O)O`, the Potency result in [1], in [14], in [2], in test [6], in [8] and in test [11] was “inactive” throughout. Besides, the max response is 4.71% in test [5], 1.81% in test [9], 1.23% in test [10] and 0.872% in [12]. For the same compound, the compound was called inactive in test [7] and in test [13].

`CCNc1ccccc1`: the Potency result in [1], in test [14], in [2], in [6] and in [11] was “inactive” in each case. Also, the activation in test [4] was 0.398%. In addition, the call in test [7] and in test [13] was inactive. In addition, the max response in test [9] was -0.56%; in [10], -1.34%; in [12], -2.55%.

As to `CC(=O)Nc1ccccc1C`, the Potency entry in [1], in test [14], in test [2], in test [8] and in test [11] was “inactive” throughout. Besides, the activation in test [4] is -0.35%. Besides, the outcome in test [7] and in test [13] was inactive. In addition, the max response in test [9] was -6.99%; in test [10], -9.82%; in test [12], -0.909%.

Regarding `Nc1cc(S(=O)(=O)O)ccc1O`, the Potency result in test [1], in [14], in test [2], in [6], in test [8] and in test [11] was “inactive” each time. For the same compound, the activation in test [4] was -0.613%. Moreover, the call in test [7] and in test [13] was inactive. In addition, the results for the max response in test [9], in test [10] and in [12] were 3.72%, -1.98% and 3.88%, respectively.

With `Nc1cc(Cl)c(N)c(Cl)c1`, the Potency result in test [1], in test [14], in [6], in test [8] and in test [11] was “inactive” in each case. Further, the max response was 1.23% and -1.85% in [5]; -6.05% and -8.26% in [9]; 3.57% and -5.3% in test [10]; -6.29% and -6.62% in test [12]. Also, the compound was called inactive in [7] and in test [13].

Turning to `Fc1ccccc1`, the Potency result in [1], in test [14], in test [2], in [6], in test [8] and in test [11] was “inactive” throughout. In addition, the max response is 1.57% in test [5], 8.77% in test [9], 9.93% in [10] and 3.18% in [12]. Moreover, the compound was called inactive in [7] and in test [13].

In the case of `Cc1ccccc1C=O`, the Potency result in [1], in test [14], in test [2], in test [6], in test [8] and in test [11] was “inactive” in each case. The activation in [4] was -0.786%. Also, the call in [7] and in [13] was inactive. In addition, the figures for the max response in test [9], in test [10] and in [12] were -9.4%, 5.96% and 1.66%, respectively.

As to `Cc1ccc2c(c1[N+](=O)[O-])C(=O)c1ccccc1C2=O`, the Potency is 1.88 µM (active) in test [1] and 1.33 µM (active) in [14]. For the same compound, the Potency entry in test [2], in [6], in [8] and in test [11] was “inactive” each time. Also, the results for the max response in [9] and in [12] were -12.9% and 5.79%, respectively.

With `CCOc1ccc(NC(C)=O)cc1N`, the Potency entry in [1], in test [14], in test [3], in [6], in test [8] and in test [11] was “inactive” in each case. Moreover, the max response in test [5] was -2.02%; in test [9], -8.42%; in [10], -2.43%; in test [12], 9.33%. For the same compound, the call in test [7] and in test [13] was inactive.

For `C=C(C)C(=O)OCCCCCC`, the Potency entry in test [1], in test [14], in test [2], in [6], in test [8] and in test [11] was “inactive” throughout. The max response in test [5] was -8.01%; in test [9], -4.89%; in [10] it was 6.76%; in test [12], -0.698%. Besides, the compound was called inactive in test [7] and in test [13].

Turning to `Cc1ccco1`, the Potency entry in [1], in test [14], in test [2], in [6], in test [8] and in [11] was “inactive” in each case. The activation in test [4] was -0.591%. Further, the compound was classed as inactive in test [7] and in test [13]. Besides, the max response is -4.14% in test [9], 3.18% in [10] and -0.023% in [12].
